Measurements reported in PubChem BioAssay (NCI).
Values joined by “and” are separate entries in the source; they are usually repeats but may differ in a detail not shown here. Equal entries are not always repeated. About 83,000 compounds went through this panel and 20% of them were active in at least one assay; those are over-represented in the sample as a whole.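 Assay: single dose, 48 h. Readout: percent growth (0 = no net growth; negative = cell death). Active: <10.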 Unmarked numbers belong to inactive results. Active and inactive are the calls of the source.

Tests used:
Experiment in all cases: NCI-60 one-dose screen, 48 h (100 = growth as untreated, 0 = no growth, -100 = all killed)
Details in all cases: 10 µM unless noted
SK-MEL-2 melanoma = test system: SK-MEL-2 melanoma
EKVX NSCLC = test system: EKVX NSCLC
SN12C renal = test system: SN12C renal
UO-31 renal = test system: UO-31 renal
TK-10 renal = test system: TK-10 renal
ACHN renal = test system: ACHN renal
CAKI-1 renal = test system: CAKI-1 renal
A498 renal = test system: A498 renal
CCRF-CEM leukemia = test system: CCRF-CEM leukemia
MOLT-4 leukemia = test system: MOLT-4 leukemia

Row | Structure (SMILES) | growth (SK-MEL-2 melanoma) | growth (EKVX NSCLC) | growth (SN12C renal) | growth (UO-31 renal) | growth (TK-10 renal) | growth (ACHN renal) | growth (CAKI-1 renal) | growth (A498 renal) | growth (CCRF-CEM leukemia) | growth (MOLT-4 leukemia)
1 | O=c1[nH]c(=O)n(C2OC(CO)C(O)C2O)cc1I (centres undefined) | 124% | 100% and 98.9% | 94.8% and 99% | 77.7% and 87.1% | 102% and 125% | 111% and 117% | 95.9% and 97.9% | 97.5% and 120% | 95.5% | 84.8% and 111%
2 | Nc1c(S(=O)(=O)O)cc(Br)c2c1C(=O)c1ccccc1C2=O | 91.8% | 101% | 107% and 112% | 77.4% and 67.5% | 102% and 110% | 108% and 107% | 101% and 95% | 114% and 96.6% | 98.3% | 99.7% and 91.1%
3 | COc1ccc(S(=O)(=O)c2ccc(F)cc2)cc1 | 99% | 122% | 97.8% | 83.8% | 95.4% | 103% | 108% | 108% |  | 92.3%
4 | CCCCNC(=O)c1ccccc1C | 100% | 94.9% | 98.5% | 94.4% | 97.5% | 104% | 96.5% | 126% |  | 98.5%
5 | COc1cc(Cl)ccc1C | 30.3% | 109% | 72.7% | 67.1% | 90.5% | -8.72% (active) | 54.7% | 110% |  | 81.7%
6 | Nc1ccc(O)c(C(=O)O)c1 | 110% and 124% and 122% | 101% and 99.5% and 106% | 82% and 103% and 98.7% | 101% and 92% and 67.8% | 133% and 110% and 98.8% | 99.3% and 108% and 82.8% | 107% and 102% and 99.8% | 108% and 88% |  | 97.8% and 104% and 105%
7 | O=C(O)C(Cc1ccc(OS(=O)(=O)Cc2ccccc2)cc1)NS(=O)(=O)Cc1ccccc1 (centres undefined) | 110% and 108% | 102% and 115% | 110% and 104% | 95.8% and 86.1% | 101% and 110% | 105% and 101% | 90.9% and 98.6% | 114% and 130% |  | 121% and 102%
8 | CC1(C)CC(=O)NC1=O | 99.2% | 103% | 101% | 87.1% | 91.8% | 98.2% | 93.5% | 81.5% |  | 107%
9 | COc1ccc(CCN=Cc2ccc(Cl)cc2)cc1OC | 98.4% | 111% | 99.5% | 83.7% | 107% | 106% | 101% | 95.3% | 105% | 99.9%
10 | OC1CCCN(Cc2ccccc2)C1 (centres undefined) | 115% | 116% | 98.5% | 88.5% | 97.4% | 106% | 105% | 96.2% | 98.4% | 92.5%
11 | CC1OS(=O)OC1C (centres undefined) | 91.4% and 111% | 100% | 95.8% and 95.4% | 96.1% | 99.8% and 107% | 91.9% and 103% | 96.7% and 89.1% | 101% and 105% | 96.2% | 81% and 113%
12 | NNC(=O)Nc1ccccc1 | 106% | 96.2% | 101% | 90% | 110% | 100% | 96.1% | 85.2% | 104% | 114%
